Screens: PubChem BioAssay, National Center for Advancing Translational Sciences (NCATS)
Sampled rows, rich in hits. Any-hit rate of the full collection: about 8.1%.
Sfp inh = blocks B. subtilis Sfp PPTase activity; Q9F4F7; Biochemical Sfp PPTase activity, qHTS; Potency, µM, for the others: largest response in the series, negative = inhibition, usual class: inhibitors; 310,000 compounds, 3.5% hits; AID 1490;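 note: the enzyme is Sfp with the accession as filed and its product quenches rhodamine fluorescence; 0% = enzyme reaction without inhibitor and -100% = no enzyme wells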
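With Hepes-Na pH 7.6 buffer containing 10 mM MgCl2, Sfp (15 nM) modified BHQ-2-YbbR (12.5 uM) using rhodamine-CoA (5 uM). Two reads 30 minutes apart at 525/598 nm yielded each well's rate.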
PINK1 expr mod = changes PINK1 expression. AID 624263. PINK1 immunofluorescence, high-content cytometry, 24 h. 410,000 compounds, 0.2% hits. Potency, µM (series often up to 76.6 µM), for the others: top-dose activation (PINK1 increase), actives largely listed as activators; active = well fitted activation curve with a large enough effect; inconclusive = small, poorly fitted or top-dose-only effect; cell line not stated here; note: % of control where 0% means no effect; nearly all actives have a fitted effect of over 65% in size
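Stable cell line, 250 cells/well, 12 h attachment; compounds pinned at 5 concentrations, 24 h; CCCP control. Fixed with nuclear dye, primary antibodies 12 h at 10 degrees C, secondary plus cell stain; laser-scanning cytometer read.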
Epigenetic derep = regulators of epigenetic silencing causing reporter derepression in mouse cells. 280,000 compounds, 0.2% hits. Potency, µM (doses to about 53.9 µM), without a hit: top-dose GFP activation, actives largely listed as activators. AID 1865. murine LDR cells, GFP reporter derepression, 30 h; note: % of control where 0% means no effect; nearly all actives have a fitted effect of over 60% in size
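Murine LDR cells carrying a silenced, genomically integrated CMV-driven GFP reporter were exposed to compound for 30 hours at 37 C. After PBS washes, GFP-positive cells (20–120 um objects) were counted by laser-scanning microplate cytometry.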
Gal4-VP16 FLuc = inhibits Gal4-VP16 luciferase reporter, ROR gamma counter-screen | Drosophila S2 Gal4-VP16 UAS-luciferase, luminescence, 20 h | Potency, µM (series often up to 53.6 µM), inactives show top-dose activity, negative = inhibition, usual class: inhibitors | 310,000 compounds, 3.5% hits;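 note: Gal4-VP16 expression switched on by copper sulfate through the metallothionein promoter; % is set by controls: 0 for no effect and ±100 for the full control effect; nearly all actives have a fitted effect of over 50% in size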
RORg inh = inhibitors of mouse ROR gamma transcriptional activity; Drosophila S2 Gal4-RORgamma UAS-luciferase reporter, 20 h; Potency, µM (doses to about 53.6 µM), inactives show at the top dose activity change, negative = inhibition, actives largely listed as inhibitors; 310,000 compounds, 5.4% hits; note: % is set by controls: 0 for no effect and ±100 for the full control effect; nearly all actives have a fitted effect of over 60% in size
Target sequence (P51450 whole entry, looked up, the tested form may be a part): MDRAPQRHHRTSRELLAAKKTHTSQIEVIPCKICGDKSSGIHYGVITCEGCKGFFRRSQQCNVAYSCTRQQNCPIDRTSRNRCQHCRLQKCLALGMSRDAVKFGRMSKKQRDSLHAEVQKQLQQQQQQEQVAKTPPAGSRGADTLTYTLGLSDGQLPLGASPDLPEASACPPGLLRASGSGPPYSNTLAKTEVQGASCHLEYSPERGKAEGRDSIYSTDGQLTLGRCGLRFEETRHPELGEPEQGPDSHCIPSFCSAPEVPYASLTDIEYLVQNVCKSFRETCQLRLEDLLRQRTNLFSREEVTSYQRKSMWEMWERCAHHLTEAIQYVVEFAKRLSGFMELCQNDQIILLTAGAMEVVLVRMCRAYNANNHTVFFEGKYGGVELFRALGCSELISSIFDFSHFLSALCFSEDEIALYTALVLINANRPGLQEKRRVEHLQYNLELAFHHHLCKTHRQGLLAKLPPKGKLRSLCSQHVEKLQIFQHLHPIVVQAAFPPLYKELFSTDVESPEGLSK
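A Gal4/UAS one-hybrid system in insect cells: metallothionein-promoter Gal4–ROR gamma fusion plus Photinus luciferase reporter. Copper sulfate 700 uM final, 20 hr ambient incubation, luminescent detection after 10 min with reagent.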
ClpP mod = qHTS Assay for Activators of ClpP; 340,000 compounds, 1.9% hits; ATP-dependent Clp protease proteolytic subunit (Bacillus subtilis (strain 168)), P80244; Potency, µM (doses to about 57.5 µM), for the others: top-dose activity change, negative = active; AID 651965, 2013; purified B. subtilis ClpP, FRET peptide cleavage, 20 min; active = well fitted falling curve with a large enough effect; inconclusive = small, poorly fitted or top-dose-only effect; inactive = no such curve, though single readings can be large or run the other way; note: the source files actives as falling curves though it sought activators and does not explain the sign; nearly all actives have a fitted effect of over 65% in size
Target sequence (P80244 whole entry, looked up): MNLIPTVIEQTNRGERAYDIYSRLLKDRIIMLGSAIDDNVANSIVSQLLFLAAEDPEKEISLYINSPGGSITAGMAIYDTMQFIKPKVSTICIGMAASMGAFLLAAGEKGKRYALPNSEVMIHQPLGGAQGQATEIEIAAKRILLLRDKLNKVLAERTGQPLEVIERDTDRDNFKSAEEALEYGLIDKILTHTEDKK
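FRET quenching reversal measured ClpP activation: 10 microg/mL B. subtilis ClpP at pH 8 with the FRET-FV decapeptide, read at 430 nm after 320 nm excitation. The 20-min minus 0-min signal was scaled between DMSO/no-enzyme wells and ADEP (5.8 microM final).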
* = called active by the depositor; ? = inconclusive; nt = no result given; [ ] = remark or other dose. Unless noted, calls come from the whole dose curve; as a rule, active = well fitted curve in the direction sought with a large enough effect; inconclusive = small, poorly fitted or top-dose-only effect, or another doubt; inactive = no such curve, though single readings can be large; an effect the other way counts as inactive or inconclusive. Potency is the fitted concentration of half-maximal effect.

SMILES	Sfp inh	PINK1 expr mod	Epigenetic derep	Gal4-VP16 FLuc	RORg inh	ClpP mod
CC(=O)N/C(N)=N/c1nc(=O)c2ccccc2s1	4%	2%	2%	0%	-24%	?
CNC(=O)CSc1nc2nc(C)cc(C)n2n1	-6%	3%	-3%	10%	-8%	2%
CCOC(=O)NC(=O)/C(C#N)=N\Nc1cccc(Cl)c1	12%	16µM*	-5%	-19%	27%	nt
Fc1cccc(Nc2c3c(nc4ccccc24)CCC3)c1	1%	?	nt	-14%	10%	nt
CC(C)c1ccc(NC(=S)N2CCCC(c3ccc(F)cc3)=N2)cc1	-2%	3%	0%	-12%	11µM*	nt
O=C(N/N=C/c1cc(Br)ccc1O)c1ccncc1	27%	0%	0%	?	6.3µM*	2%
CCCCCCCC1=CC2=CC(=O)C(C)(O)C(=O)C2=CN1CCCC (centres undefined)	-8%	nt	1%[10.1 µM]	7%[10 µM]	0%[10 µM]	nt
CC(=O)NC(Cc1ccc(O)cc1)C(=O)NCC(N)C(=O)c1ccccc1 (centres undefined)	nt	1%	nt	nt	nt	-1%
O=C1C=CC2=C3c4cc(O)c(O)cc4C[C@]3(O)COC2=C1	-109%	nt	8%	-11%	?	nt
CCC(=O)N(C1=C(NC(C)C)C(=O)c2ccccc2C1=O)C(C)C	-13%	3%	0%	?	10µM*	3%
CCCCCCn1ccc(=N)cc1	-1%	2%	-1%	7.1µM*	-36%	1%
CC1(C)CC(=O)C2=C(C1)c1c(ccc3ccccc13)NC2c1ccc(C(=O)O)cc1 (centres undefined)	5%	3%	nt	1%	0%	nt
Fc1ccc(-c2nc3cnccn3c2NC2CCCC2)cc1	-1%	1%	-1%	6%	16%	-20%
CN(Cc1cccs1)CC(O)COCc1ccco1 (centres undefined)	7%	-2%	1%	25%	?	-1%
O=C(Oc1c(CN2CCOCC2)cc(Cl)c2cccnc12)c1ccccc1F	13%	0%	?	2.2µM*	1.1µM*	nt
S=C(Nc1ccc(Oc2ccccc2)cc1)NC1CCCCCC1	-7%	?	1%	3.2µM*	1.8µM*	2%
C/C(CC(=O)NC12CC3CC(CC(C3)C1)C2)=N\NC(=O)c1ccc(F)cc1	19%	1%	nt	?	18µM*	nt
CN1CCN(c2ccccc2NC(=O)c2ccccc2F)CC1	-7%	-2%	1%	1%	11%	-2%
O=C(Nc1nncs1)c1ccc(Br)c(S(=O)(=O)N2CCCC2)c1	5%	1%	-3%	11%	28%	32µM*
CCN1C(=O)/C(=C/c2ccc(N3CCCC3)cc2)NC1=S	1%	14%	?	-86%	0.79µM*	1%
Cn1cnc([N+](=O)[O-])c1Sc1nc2ccccc2[nH]1	?	-1%	0%	-24%	2%	-6%
CCOc1ccc(NC(=S)Nc2ccc(OC(F)(F)F)cc2)cc1	9%	0%	0%	?	?	0%
CCN(CC)C(=O)c1sc2c(c1C)c(=O)n(-c1ccc(OC)cc1OC)c(=O)n2CC(=O)c1ccc(Cl)cc1	nt	1%	-1%	nt	nt	1%
O=Cc1ccc(N2CCOCC2)cc1	nt	nt	nt	nt	nt	-3%
O=C(O)/C=C/C(=O)Nc1ccc(Cl)cc1C(=O)c1ccccc1	79µM*	0%	0%	-3%	14%	nt
SMILES	Sfp inh	PINK1 expr mod	Epigenetic derep	Gal4-VP16 FLuc	RORg inh	ClpP mod
CCN1C(=O)/C(=c2\sc3nc(=O)c(Cc4ccccc4)nn3c2=O)c2ccccc21	25µM*	-2%	-7%	-10%	?	0%
COc1ccc(OCc2nnc(-c3ccccc3)o2)cc1	nt	2%	0%	nt	nt	0%
O=C(NCC1CCCCC1)c1ccc(F)c(S(=O)(=O)N2CCOCC2)c1	nt	1%	nt	nt	nt	0%
O=C(N/N=C/C=C\c1ccccc1[N+](=O)[O-])c1cccnc1	13%	0%	0%	?	10µM*	1%
Cc1ccc(NC(=O)CSc2nc3ccc(NC(=O)CCc4ccccc4)cc3s2)cc1	nt	0%	0%	nt	nt	-1%
Cc1cc(CC(C)C)n(-c2nc3ccccc3c(=O)n2OCC(=O)N(C)C)n1	20%	0%	-2%	6.3µM*	2.2µM*	-3%
O=C(Nc1nncs1)c1cccc(S(=O)(=O)N2CCCC2)c1	17%	1%	0%	-1%	-2%	0%
Cc1ccc(NC(=O)CS(=O)CC(=O)NCC2OCCc3ccccc32)c(C)c1 (centres undefined)	3%	-6%	-2%	7%	8%[10 µM]	-3%
COCC(=O)Nc1cc(C(=O)N2CCc3ccccc3C2)c2c(c1)nc(-c1ccncc1)n2C	nt	0%	nt	nt	nt	nt
COc1ccc(C(=O)NCCC2=CCCCC2)cc1	1%	2%	1%	?	13µM*	-3%
Cc1ccc(C)c(N2CCN(C(=O)c3ccc4c(Cl)c5c(nc4c3)CCCC5)CC2)c1	nt	2%	-1%	nt	nt	0%
CCNc1cccc2c1C(=O)N(C)C2=O	19%	-1%[38.3 µM]	-2%	0%	-19%	0%
CCOC(=O)C(Sc1ncn[nH]1)c1ccccc1 (centres undefined)	16%	0%	0%	1%	-28%	-4%
COc1ccc(C2CC(c3ccccc3)=NN2c2ccc(N)cc2)cc1 (centres undefined)	-11%	?	-6%	0%	-17%	1%
CCN1CCCC1Cn1c(-c2ccccc2)nc2c(NCCOC)nc(C)nc21 (centres undefined)	24%	nt	0%	-2%	-1%	nt
O=[N+]([O-])c1ccc(N2CCN(c3ccccc3Cl)CC2)cn1	17%	1%	nt	?	26%	nt
Cc1ccnc(Nc2nc(-c3ccc(F)cc3)cs2)c1	1%	1%	nt	?	11µM*	-1%
CCOc1ccccc1/C=N/n1c(COc2ccccc2)n[nH]c1=S	35µM*	4%	nt	?	4.5µM*	5%
CC(C)C(=O)N1CCN(c2nc(-c3ccccc3)c3c(c2C#N)CCCC3)CC1	-22%	-7%[38.3 µM]	1%	-1%	0%	28µM*
Cc1cc(CNC(=O)c2cnn(-c3ncc4c(n3)-c3ccccc3CC4)c2C2CC2)on1	nt	2%	nt	nt	nt	nt
CC(/C=C/c1ccccc1)=N/NC(=O)c1cc([N+](=O)[O-])cc([N+](=O)[O-])c1	?	8%	0%	0.18µM*	0.18µM*	-3%
